# The panel holds about 79,000 compounds, 15% with a hit somewhere; the sample as a whole holds those more often. A number with no mark means an inactive call. Calls of active or inactive are those of the source. Rule as the data show it: active = growth inhibition above about 70%; inactive = the rest.
# Test: NCI Yeast Anticancer Drug Screen. Data for the sgs1 mgt1 strain (AID 161);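 also: 0% = growth of cultures given vehicle only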
# Conditions: S. cerevisiae sgs1 mgt1 strain, at 50.0 µM, active compounds read high
# Procedure, shortened: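 Test agents were incubated with a DNA-repair-mutant yeast strain. Growth was then read and compared against vehicle-treated controls.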
row,Structure (SMILES),growth inhibition
1,CCC/C(=N/NC(=O)C1CCCO1)c1ccccc1 (stereo not given),16.6%
2,O=C(Cc1ccc([N+](=O)[O-])cc1)ON1C(=O)CCC1=O,-4.65%
3,c1ccc(CCc2nc3ccccc3[nH]2)cc1,1.5%
4,COc1cccc(/C=C/C(=O)c2sc(C(N)=S)nc2C)c1O,5.2%
5,O=C1N2Cc3c4ccc5c3CN3C(=O)N6Cc7c(ccc(c7CN1C6(c1ccccc1)C23c1ccccc1)OCCOCCNCCOCCO4)OCCOCCNCCOCCO5 (stereo not given),-34.2%
6,O=C1OC(/C=C/c2ccccc2)=NC/1=C\C=C\c1ccccc1,14.9%
7,CCOc1ccc(CO)cc1,8.55%
8,CC(=O)OC1(C(=O)OCC2CCCO2)CCCC1 (stereo not given),-3.5%
9,O=c1c2c(oc(=Nc3ccccc3)n1-c1ccccc1)CC1(CCCCC1)C2,-0.1%
10,CC(=O)N1N=C(c2ccc(OCC(O)CN3CCN(CC(O)COc4ccc(C5=NN(C(C)=O)C(c6ccccc6)C5)cc4)CC3)cc2)CC1c1ccccc1 (stereo not given),-8.85%
11,NC(=O)NC(=O)Cc1ccc([N+](=O)[O-])cc1,5.1%
12,CCOC(=O)CC1(c2ccccc2)OC(=O)c2ccccc21 (stereo not given),8.65%
13,[O-]c1c(Cl)c(Cl)c(O[P+](c2ccccc2)(c2ccccc2)c2ccccc2)c(Cl)c1Cl,99.5% (active)
14,O=C(NC(Cc1ccc(O)cc1)C(=O)O)SCc1ccccc1 (stereo not given),22.9%
15,CCC(=O)c1c(O)cc(O)cc1O,13.7%
16,CC=NC(C)(C)C,-12.3%
17,CCCCOc1ccc(Br)cc1,7.6%
18,CC(C)NC(=O)N(C(=O)C(F)(F)F)C(C)C,-4.6%
19,CC(C)CNc1ncnc2c1cnn2C,-1.65%
20,CC(C)(O)C(c1ccccc1)S(=O)(=O)O (stereo not given),-0.3%

row,Structure (SMILES),growth inhibition
1,CN(C)C(=O)/C=C/C(=O)O (tested in a mixture with another compound),6.9%
2,CC1(C)CCCCCCC2CC2CCCCCC(C)(C)C1=O (stereo not given),-4.8%
3,Nc1ncnc2c1[nH]c(=S)n2C1OC(CO)C(O)C1O (stereo not given),3.1%
4,CCOc1ccccc1C(=O)OCCCc1ccccc1,7.1%
5,Cc1cc(Cl)ncc1[N+](=O)[O-],7.55%
6,Clc1ccc(C2=CSC3=NCCN23)cc1,-9.55%
7,COc1ccc2[nH]c(=O)c(C(C)=O)c(O)c2c1,6.15%
8,Cc1ccccc1NCc1ccccc1,15.3%
9,N#Cc1c2ccccc2c(C#N)c2ccccc12,1.9%
10,O=c1[nH]c2cc([N+](=O)[O-])ccc2nc1/C(=N/Nc1ccccc1)C(O)c1ccc(C(O)/C(=N\Nc2ccccc2)c2cnc3cc([N+](=O)[O-])ccc3n2)cc1 (stereo not given),-11.4%
11,CCC(C)[N-]c1cccc[n+]1[O-].CCC(C)[N-]c1cccc[n+]1[O-].[Cu+2] (stereo not given),-9.8%
12,COc1ccc2c(c1)nc1n2C(N)=Nc2ccccc2S1,36.2%
13,CCOC(=O)NC(=O)c1cn(CCSCCOC(=O)NCCCCCCNC(=O)OCCSCCn2cc(C(=O)NC(=O)OCC)c(=O)[nH]c2=O)c(=O)[nH]c1=O,11.9%
14,C#CCOC(=O)[C@@H](C)c1ccc2cc(OC)ccc2c1,52.3%
15,C[Si](C)(C)O/C=C1/CCOC1=O,-13.9%
16,CCN(CC)C(=S)SCCCS(=O)(=O)O,1.75%
17,OCCSCCCCCCSCCO,5.85%
18,CC(NNC(=S)N1CCC(c2ccccc2)CC1)c1ccc2ccccc2n1 (stereo not given),29.9%
19,CN(C)c1ccc(C2N(C)CCN2C)cc1,9.85%
20,O=[N+]([O-])c1ccc(-c2nc3ccncc3[nH]2)cc1,-15.2%

# Test: NCI Yeast Anticancer Drug Screen. Data for the cln2 rad14 strain (AID 165);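 also: 0% = growth equal to vehicle treated cultures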
# Conditions: S. cerevisiae cln2 rad14 strain, at 50.0 µM, active compounds read high
# Procedure, shortened: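 Test compounds were added to cln2 rad14 yeast cultures; inhibition of growth was then determined by comparison with vehicle treatment.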
row,Structure (SMILES),growth inhibition
1,CCC/C(=N/NC(=O)C1CCCO1)c1ccccc1 (stereo not given),-4.2%
2,O=C(Cc1ccc([N+](=O)[O-])cc1)ON1C(=O)CCC1=O,-18.9%
3,c1ccc(CCc2nc3ccccc3[nH]2)cc1,-33.6%
4,COc1cccc(/C=C/C(=O)c2sc(C(N)=S)nc2C)c1O,25.9%
5,O=C1N2Cc3c4ccc5c3CN3C(=O)N6Cc7c(ccc(c7CN1C6(c1ccccc1)C23c1ccccc1)OCCOCCNCCOCCO4)OCCOCCNCCOCCO5 (stereo not given),3.4%
6,O=C1OC(/C=C/c2ccccc2)=NC/1=C\C=C\c1ccccc1,14.2%
7,CCOc1ccc(CO)cc1,34%
8,CC(=O)OC1(C(=O)OCC2CCCO2)CCCC1 (stereo not given),-9.8%
9,O=c1c2c(oc(=Nc3ccccc3)n1-c1ccccc1)CC1(CCCCC1)C2,-15.2%
10,CC(=O)N1N=C(c2ccc(OCC(O)CN3CCN(CC(O)COc4ccc(C5=NN(C(C)=O)C(c6ccccc6)C5)cc4)CC3)cc2)CC1c1ccccc1 (stereo not given),-30.4%
11,NC(=O)NC(=O)Cc1ccc([N+](=O)[O-])cc1,-5.15%
12,CCOC(=O)CC1(c2ccccc2)OC(=O)c2ccccc21 (stereo not given),4.75%
13,[O-]c1c(Cl)c(Cl)c(O[P+](c2ccccc2)(c2ccccc2)c2ccccc2)c(Cl)c1Cl,97.9% (active)
14,O=C(NC(Cc1ccc(O)cc1)C(=O)O)SCc1ccccc1 (stereo not given),-52.5%
15,CCC(=O)c1c(O)cc(O)cc1O,-22.6%
16,CC=NC(C)(C)C,-11.8%
17,CCCCOc1ccc(Br)cc1,8.1%
18,CC(C)NC(=O)N(C(=O)C(F)(F)F)C(C)C,-41%
19,CC(C)CNc1ncnc2c1cnn2C,-3.15%
20,CC(C)(O)C(c1ccccc1)S(=O)(=O)O (stereo not given),-27.4%

row,Structure (SMILES),growth inhibition
1,CN(C)C(=O)/C=C/C(=O)O (tested in a mixture with another compound),7.65%
2,CC1(C)CCCCCCC2CC2CCCCCC(C)(C)C1=O (stereo not given),7.8%
3,Nc1ncnc2c1[nH]c(=S)n2C1OC(CO)C(O)C1O (stereo not given),-12.1%
4,CCOc1ccccc1C(=O)OCCCc1ccccc1,-2.25%
5,Cc1cc(Cl)ncc1[N+](=O)[O-],-15.9%
6,Clc1ccc(C2=CSC3=NCCN23)cc1,-97.3%
7,COc1ccc2[nH]c(=O)c(C(C)=O)c(O)c2c1,1.6%
8,Cc1ccccc1NCc1ccccc1,-29.8%
9,N#Cc1c2ccccc2c(C#N)c2ccccc12,-25.7%
10,O=c1[nH]c2cc([N+](=O)[O-])ccc2nc1/C(=N/Nc1ccccc1)C(O)c1ccc(C(O)/C(=N\Nc2ccccc2)c2cnc3cc([N+](=O)[O-])ccc3n2)cc1 (stereo not given),5.25%
11,CCC(C)[N-]c1cccc[n+]1[O-].CCC(C)[N-]c1cccc[n+]1[O-].[Cu+2] (stereo not given),-2%
12,COc1ccc2c(c1)nc1n2C(N)=Nc2ccccc2S1,19.9%
13,CCOC(=O)NC(=O)c1cn(CCSCCOC(=O)NCCCCCCNC(=O)OCCSCCn2cc(C(=O)NC(=O)OCC)c(=O)[nH]c2=O)c(=O)[nH]c1=O,12.9%
14,C#CCOC(=O)[C@@H](C)c1ccc2cc(OC)ccc2c1,17.4%
15,C[Si](C)(C)O/C=C1/CCOC1=O,-6.5%
16,CCN(CC)C(=S)SCCCS(=O)(=O)O,9.2%
17,OCCSCCCCCCSCCO,10.6%
18,CC(NNC(=S)N1CCC(c2ccccc2)CC1)c1ccc2ccccc2n1 (stereo not given),11.5%
19,CN(C)c1ccc(C2N(C)CCN2C)cc1,-1.8%
20,O=[N+]([O-])c1ccc(-c2nc3ccncc3[nH]2)cc1,-21.6%

# Reference: PubChem BioAssay (NCI)
